In PubChem BioAssay (NCI):
The panel holds about 79,000 compounds, 15% with a hit somewhere; the sample as a whole holds those more often. Unmarked numbers belong to inactive results. Rule as the data show it: active = growth inhibition above about 70%; inactive = the rest. Where a SMILES comes first, the peptide text is derived from it. [ ]: non-standard residue; d: D form. The star is where a group is joined. Cbz = O=C(OCc1ccccc1)*; Nva = CCC[CH](N)C(=O)O

Assay: NCI Yeast Anticancer Drug Screen. Data for the sgs1 mgt1 strain (AID 161);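 also: 0% = growth of cultures given vehicle only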
Conditions: S. cerevisiae sgs1 mgt1 strain, at 50.0 µM, hits give high values
How it was run: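 Percent growth inhibition was derived by comparing compound-exposed mutant yeast with vehicle-exposed cultures. The strain carries alterations in DNA damage repair.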

| SMILES | growth inhibition [%] |
| --- | --- |
| NS(=O)(=O)c1cc(C(=O)O)c(O)c2ccccc12 | 1.15 |
| COC(=O)c1cc(C)nc(Cl)c1C(=O)O | -2.2 |
| COc1ccccc1CO | 3.85 |
| COc1cc2c(c(Cl)c1O)C(=O)OC2 | 12.8 |
| COC(=O)[C@@]12C(=O)N[C@@H](Cc3ccccc3)[C@@H]1[C@H](C)C(C)=C[C@@H]2CO | -44.9 |
| Cc1c(N=Nc2cccc(F)c2)c(-c2ccccc2)nn1C(=S)S | 11.7 |
| CC(O)COc1ccc(C(C)(C)C)cc1 (centres undefined) | -2.45 |
| CC(=O)CC(=O)N1CCCCCCC1 | -12.4 |
| O=C(Nc1ccc(Cl)cc1)Oc1ccc(Br)cc1Br | 10.7 |
| O=C(c1ccc(F)cc1)c1ccc2ccccc2c1 | -3.35 |
| CCc1ccccc1NC(=O)Sc1cccc(C)c1 | 25.6 |
| COc1ccc2[nH]c3c(C)c4c(c(C)c3c2c1)CN(C)CC4 | -17.2 |
| CCOCCOCCOCOCCOCCOCC | 8.4 |
| CC(=O)c1cccc(F)c1C(C)c1ccc2ccccc2c1 (centres undefined) | -8.8 |
| NC1=Nc2ccccc2Sc2nncn21 | -10.7 |
| Cc1c(C(=O)CC(=O)C(=O)NC2C3CC4CC(C3)CC2C4)[n+](=O)c2ccccc2n1[O-] (centres undefined) | -26.7 |
| O[C@@H]1C=C(c2ccccc2)[C@H](c2ccccc2)C1 | 9.65 |
| O=C(Cc1nc2ccccc2o1)C(=O)Nc1ccc(Cl)cc1Cl | 0.8 |
| CCOC(=O)c1cnc(C)nc1Nc1ccccc1 | -0.8 |
| N#Cc1nc(NC(=O)c2ccccc2C(=O)O)c(C#N)[nH]1 | -20.8 |
| O=C(NCCS(=O)(=O)N1C(=O)C2CCCN2C(=O)[C@@H]1Cc1ccccc1)OCc1ccccc1 (some centres undefined) | -4.35 |
| O=[N+]([O-])c1ccc(N=Cc2ccccc2)cc1 | 12.9 |
| NNC(=O)COc1ccc(Br)cc1Br | -5.15 |
| Cc1cc2c(cc1C)NC(=O)CC(=O)N2 | -8.45 |

Assay: NCI Yeast Anticancer Drug Screen. Data for the cln2 rad14 strain (AID 165);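 also: 0% = growth equal to vehicle treated cultures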
Conditions: S. cerevisiae cln2 rad14 strain, at 50.0 µM, hits give high values
How it was run: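 Yeast carrying cln2 and rad14 alterations (cell cycle control and DNA damage repair) were exposed to compounds. Growth inhibition was measured against vehicle-treated controls.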

| SMILES | growth inhibition [%] |
| --- | --- |
| CCCCCCCCCOc1ccc2ccccc2c1 | -17.9 |
| CCCC(NC(=O)OCc1ccccc1)C(=O)NC(C(=O)O)C(C)CC (centres undefined) (Cbz-[Nva]-Ile-OH; configuration not given here) | 29.1 |
| Cc1ccccc1N1C(=O)[N+]2(CCCCC2)N=C1[O-] | -42.5 |
| CCC([NH-])(CC)C[NH-].[Cl][Pt+2][Cl] | -1.45 |
| O=c1[nH]c(=O)n(C2CC(O)C(CO)O2)cc1OCC1CCCCC1 (centres undefined) | 1.85 |
| CN(C)NC(=O)CC#N | -4.3 |
| COC(=N)c1ncn(Cc2ccccc2)c1N | -24.4 |
| COC(=O)C1=C(C(=O)OC)SC(=C2C3=C(SC(C(=O)OC)=C(C(=O)OC)S3)c3ccccc32)S1 | 18.9 |
| Cc1ccc(-c2c(C#N)c(-c3ccc(Cl)cc3)c(C#N)c(=O)n2NS(=O)(=O)c2ccc(C)cc2)cc1 | 44.6 |
| CC12CCCCC1C(C(C)(C)OC(=O)c1ccc([N+](=O)[O-])cc1)CC2 (centres undefined) | -8.85 |
| Ic1ccccc1 | -9.35 |
| O=C/C=C/c1ccc2c(c1)OC(CO)C(c1ccc(O)c(O)c1)O2 (centres undefined) | 8.15 |
| Cc1c(Cl)ccc2c1NC(=O)C2(O)CC(=O)c1ccccc1 (centres undefined) | 7.15 |
| CCOC(=O)/C(C#N)=C/Nc1ccncc1 | 11.6 |
| COC(=O)C1CN=CN1CCc1ccccc1 (centres undefined) | 12.4 |
| Cc1nc(C)c(N2CCN(S(N)(=O)=O)CC2)c(=O)[nH]1 | 6.6 |
| NS(=O)(=O)c1cc(C(=O)O)c(O)c2ccccc12 | -23.8 |
| COC(=O)c1cc(C)nc(Cl)c1C(=O)O | 0 |
| COc1ccccc1CO | 13.7 |
| COc1cc2c(c(Cl)c1O)C(=O)OC2 | 3.55 |

| SMILES | growth inhibition [%] |
| --- | --- |
| COC(=O)[C@@]12C(=O)N[C@@H](Cc3ccccc3)[C@@H]1[C@H](C)C(C)=C[C@@H]2CO | -27.8 |
| Cc1c(N=Nc2cccc(F)c2)c(-c2ccccc2)nn1C(=S)S | 15.9 |
| CC(O)COc1ccc(C(C)(C)C)cc1 (centres undefined) | -13 |
| CC(=O)CC(=O)N1CCCCCCC1 | -8.4 |
| O=C(Nc1ccc(Cl)cc1)Oc1ccc(Br)cc1Br | 4.65 |
| O=C(c1ccc(F)cc1)c1ccc2ccccc2c1 | 10.7 |
| CCc1ccccc1NC(=O)Sc1cccc(C)c1 | -12.9 |
| COc1ccc2[nH]c3c(C)c4c(c(C)c3c2c1)CN(C)CC4 | -1.25 |
| CCOCCOCCOCOCCOCCOCC | 7.25 |
| CC(=O)c1cccc(F)c1C(C)c1ccc2ccccc2c1 (centres undefined) | 3.35 |
| NC1=Nc2ccccc2Sc2nncn21 | -10.6 |
| Cc1c(C(=O)CC(=O)C(=O)NC2C3CC4CC(C3)CC2C4)[n+](=O)c2ccccc2n1[O-] (centres undefined) | 16.3 |
| O[C@@H]1C=C(c2ccccc2)[C@H](c2ccccc2)C1 | -7.9 |
| O=C(Cc1nc2ccccc2o1)C(=O)Nc1ccc(Cl)cc1Cl | 17.1 |
| CCOC(=O)c1cnc(C)nc1Nc1ccccc1 | -21.4 |
| N#Cc1nc(NC(=O)c2ccccc2C(=O)O)c(C#N)[nH]1 | 4.95 |
| O=C(NCCS(=O)(=O)N1C(=O)C2CCCN2C(=O)[C@@H]1Cc1ccccc1)OCc1ccccc1 (some centres undefined) | 19.4 |
| O=[N+]([O-])c1ccc(N=Cc2ccccc2)cc1 | 3.75 |
| NNC(=O)COc1ccc(Br)cc1Br | 26.4 |
| Cc1cc2c(cc1C)NC(=O)CC(=O)N2 | 1.95 |
